Experimental findings from PubChem BioAssay (NCATS) are described below.

Inconclusive results are not listed. A number with no mark means an inactive call. Calls of active or inactive are those of the source. Calls come from the whole dose curve; as a rule, active = well fitted inhibition curve with a large enough effect; inconclusive = small, poorly fitted or top-dose-only effect; inactive = no such curve, though single readings can be large or run the other way.
% is set by controls: 0 for no effect and ±100 for the full control effect; potency is the fitted concentration of half-maximal effect.

One test is described as follows: qHTS assay to identify inhibitors of the type 1 interferon - major histocompatibility complex class I in skeletal muscle: Counter screen cell viability and HiBit confirmation (AID 1347412). Note: nearly all actives have a fitted effect of over 60% in size. The following applies: iHSKM muscle cells + IFN-b, HiBiT or CellTiter-Glo, 24 h; HiBiT. The essentials: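 Human myoblast knock-in line, 4.0 ng/ml IFN-beta stimulation, 24 h compound treatment. Endpoints: HiBiT lytic luminescence (HLA-B level) and CellTiter Glo (ATP). Dosing 12 concentrations, 3-fold steps, 46 uM highest final.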
Take `Cc1[nH]c2ccccc2c1CCNCc1ccc(/C=C/C(=O)NO)cc1`: the Potency was 62.5 nM (active).

On to `O=C1Nc2nc(-c3c(O)cccc3OCC3CC3)cc([C@@H]3CCCNC3)c2CO1`, for which the Potency is 7010 nM (active).

`COc1cccc(-c2cc(F)ccc2C2Cc3nc(N)nc(C)c3C(=O)N2)n1` (stereo unspecified): the Potency was 22.2 nM (active).

Still in this test, the particulars now being: iHSKM muscle cells + IFN-b, HiBiT or CellTiter-Glo, 24 h; Viability; at 45.9 µM (top of the series).
For `C=CC(=O)Nc1ccc2ncnc(Nc3cccc(Br)c3)c2c1`, the activity change, negative = inhibition is -0.162%.

As for `Cc1[nH]c2ccccc2c1CCNCc1ccc(/C=C/C(=O)NO)cc1`, the activity change, negative = inhibition was -25.2%.

In the case of `O=C1Nc2nc(-c3c(O)cccc3OCC3CC3)cc([C@@H]3CCCNC3)c2CO1`, the activity change, negative = inhibition was -25%.
